Where “and” joins values, the source holds several entries; their conditions need not be identical. Equal values may be shown once. Calls of active or inactive are those of the source.

The test system of assay [1] is Human papillomavirus type 1a protein E7 (residues 44-93). The experiment in a line: small molecules binding HPV E7 44-93 – biochemical, small-molecule microarray, residues 44-93, 635 nm fluorescence, primary screen (AID 1108).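 Also: E7 fragment applied at 1 µg/mL in TBST for 1 h at 4 C; score combines spot fluorescence with its signal to noise ratio.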 The conditions noted are these: fluorescence 635 nm, higher = more signal.
Assay [2] is described as follows: hepatitis C replication reporter changes, two-sided – Huh7 cells, luciferase reporter, HCV replication inhibitor project, primary screen (AID 1109).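 Also: huh7 hepatoma cells harbouring a luciferase neomycin HCV replicon reporter; luciferase luminescence as measure of HCV replicon replication; test concentration not given here.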 Conditions: Huh7 HCV replicon luciferase reporter, 48 h; higher = more signal. On the technique in general: A reporter such as luciferase makes a cellular process visible.
For assay [3], the target named is Left-right determination factor 2 (Homo sapiens) (UniProt O00292). The experiment in a line: small molecules binding LEFTY2 protein – biochemical, small-molecule microarray, 635 nm fluorescence scan, primary screen (AID 1110). The conditions noted are these: higher = more signal.
Left-right determination factor 2 (Homo sapiens), sequence (O00292 whole entry, looked up): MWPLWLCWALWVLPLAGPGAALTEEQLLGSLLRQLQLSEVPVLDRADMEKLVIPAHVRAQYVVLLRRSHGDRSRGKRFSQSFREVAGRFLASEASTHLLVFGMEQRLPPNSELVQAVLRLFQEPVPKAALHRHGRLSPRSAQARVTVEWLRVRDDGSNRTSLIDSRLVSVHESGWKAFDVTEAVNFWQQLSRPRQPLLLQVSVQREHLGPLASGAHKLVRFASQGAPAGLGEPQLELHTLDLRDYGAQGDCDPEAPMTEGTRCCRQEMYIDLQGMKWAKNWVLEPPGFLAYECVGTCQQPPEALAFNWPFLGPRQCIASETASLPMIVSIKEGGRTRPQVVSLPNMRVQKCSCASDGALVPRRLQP
In assay [4] the target is Calmodulin-1 (Homo sapiens) (UniProt P0DP23). The assay is described as follows: small molecules binding calmodulin-1 with EGTA – biochemical, small-molecule microarray, Cy5-labelled CALM1, profiling panel (AID 1111).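 Also: labelled calmodulin applied in Tris saline Tween buffer holding calcium plus EGTA and DTT.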 The conditions noted are these: Cy5-CALM1 binding fluorescence, higher = more signal.
Assay [5] has the same target. The assay is described as follows: small molecules binding Ca-loaded calmodulin-1 – biochemical, small-molecule microarray, Cy5-labelled CALM1, plus calcium, artefact control for SMM control-protein annotation, profiling panel (AID 1112).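 Also: score merges spot fluorescence with signal to noise from triplicate slides.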 Conditions: Cy5-CALM1 binding fluorescence, higher = more signal.
Assay [6] can be described thus: probe aWnt5a binding to arrayed compounds – biochemical, biotinylated probe, 635/667 nm fluorescence, primary screen (AID 1113).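 Also: score merges 667 nm fluorescence intensity with signal-to-noise per printed feature.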 Conditions: small-molecule microarray, higher = more signal.
Assay [7] can be described thus: probe aShh binding to arrayed compounds – biochemical, biotinylated probe, 635/667 nm fluorescence, primary screen (AID 1114).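 Also: probe is biotin-labelled aShh protein from a stem cell growth factor screen; measures binding of labelled protein to compounds printed on the slide; score merges feature fluorescence at 667 nm with signal-to-noise.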 The conditions noted are these: small-molecule microarray, higher = more signal.
Assay [8] in a line: probe aNog binding to arrayed compounds – biochemical, biotinylated probe, 635/667 nm fluorescence, primary screen (AID 1115).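 Also: probe is biotinylated aNog protein used at 0.15 µg/mL for 1 h at 4 C; z-score combines 667 nm fluorescence of each spot with its signal to noise.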 Conditions: small-molecule microarray, higher = more signal.
Assay [9] deals with Torsin-1A-interacting protein 1 (Homo sapiens) (UniProt Q5JTV8). The assay is described as follows: compound microarray binding of lysate hLAP1 – cell lysate, small-molecule microarray, COS7 lysate, 635/667 nm fluorescence, primary screen (AID 1116). Conditions: 635 nm fluorescence, higher = more signal.
Torsin-1A-interacting protein 1 (Homo sapiens), sequence (Q5JTV8 whole entry, looked up): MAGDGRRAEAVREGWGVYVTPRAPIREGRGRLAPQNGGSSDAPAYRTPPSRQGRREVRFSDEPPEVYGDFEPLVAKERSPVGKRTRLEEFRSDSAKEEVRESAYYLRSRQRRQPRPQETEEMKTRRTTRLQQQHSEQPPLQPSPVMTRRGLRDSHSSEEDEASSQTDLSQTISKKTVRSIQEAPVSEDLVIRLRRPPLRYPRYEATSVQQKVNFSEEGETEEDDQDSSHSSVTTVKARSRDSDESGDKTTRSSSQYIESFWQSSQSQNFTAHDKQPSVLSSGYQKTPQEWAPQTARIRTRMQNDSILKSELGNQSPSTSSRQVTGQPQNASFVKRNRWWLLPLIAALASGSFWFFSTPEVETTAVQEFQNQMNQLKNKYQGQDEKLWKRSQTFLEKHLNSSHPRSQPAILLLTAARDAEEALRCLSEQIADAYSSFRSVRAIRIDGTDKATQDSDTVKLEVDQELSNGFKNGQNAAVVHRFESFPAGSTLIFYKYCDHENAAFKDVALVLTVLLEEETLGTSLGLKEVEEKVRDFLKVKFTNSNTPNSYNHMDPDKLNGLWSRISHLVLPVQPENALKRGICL
The target in assay [10] is Alpha-bungarotoxin (Bungarus multicinctus) (UniProt P60615). The assay is described as follows: compounds binding labelled alpha-BTX control protein – biochemical, small-molecule microarray, Alexa647 label, 635/667 nm fluorescence, artefact control for SMM control protein annotation, profiling panel (AID 1117). The conditions noted are these: alpha-BTX-A647 binding fluorescence, higher = more signal.
Alpha-bungarotoxin (Bungarus multicinctus), sequence (P60615 whole entry, looked up): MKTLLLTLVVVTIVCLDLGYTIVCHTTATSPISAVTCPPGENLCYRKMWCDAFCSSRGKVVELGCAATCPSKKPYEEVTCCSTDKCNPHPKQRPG

Another assay deals with Albumin (Bos taurus) (UniProt P02769). The assay is described as follows: compounds binding labelled BSA control protein – biochemical, small-molecule microarray, Alexa647 label, 635/667 nm fluorescence, artefact control for SMM control protein annotation, profiling panel (AID 1118).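 Also: score merges 667 nm emission intensity and signal-to-noise per printed compound spot.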 The conditions noted are these: BSA-A647 binding, fluorescence 635 nm, higher = more signal.
Albumin (Bos taurus), sequence (P02769 whole entry, looked up): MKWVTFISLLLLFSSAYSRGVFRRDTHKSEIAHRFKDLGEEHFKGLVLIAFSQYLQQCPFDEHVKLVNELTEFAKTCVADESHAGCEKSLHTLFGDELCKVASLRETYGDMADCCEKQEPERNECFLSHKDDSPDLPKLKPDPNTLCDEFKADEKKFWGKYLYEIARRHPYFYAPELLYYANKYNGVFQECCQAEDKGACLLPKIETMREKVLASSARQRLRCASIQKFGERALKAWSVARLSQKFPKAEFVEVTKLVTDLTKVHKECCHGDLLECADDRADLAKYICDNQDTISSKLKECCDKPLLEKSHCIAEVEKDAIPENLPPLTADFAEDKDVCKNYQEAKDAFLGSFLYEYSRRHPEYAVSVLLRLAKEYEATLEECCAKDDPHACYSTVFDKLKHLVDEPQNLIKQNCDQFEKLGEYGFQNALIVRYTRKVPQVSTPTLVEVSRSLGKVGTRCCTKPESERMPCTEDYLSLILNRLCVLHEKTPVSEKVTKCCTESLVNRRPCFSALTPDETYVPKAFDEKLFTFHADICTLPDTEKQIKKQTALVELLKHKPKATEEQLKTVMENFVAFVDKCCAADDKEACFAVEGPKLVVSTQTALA

A short description of assay [11]: probe aXIP binding to arrayed compounds – biochemical, NeuroSMM set, 635/667 nm fluorescence, primary screen (AID 1119).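 Also: probe is the protein aXip251-270 applied at 1 µg/mL to compound-printed slides; binding of probe to printed compounds measured as 667 nm fluorescence plus signal to noise.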 The conditions noted are these: small-molecule microarray, higher = more signal, called active from +8 up or from −8 down.
A short description of assay [12]: probe aNOTCH3 binding on compound microarray – biochemical, small-molecule microarray, 635/667 nm fluorescence, primary screen (AID 1120).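 Also: probe is a biotin-tagged antibody raised against NOTCH3 rather than NOTCH3 protein; score merges spot fluorescence near 667 nm with spot signal to noise.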 The conditions noted are these: higher = more signal.
The nature of assay [13]: probe aNOTCH2 binding on compound microarray – biochemical, small-molecule microarray, 635/667 nm fluorescence, primary screen (AID 1121).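 Also: score merges feature fluorescence read at 667 nm with its signal to noise.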 Conditions: higher = more signal.
Assay [14] addresses Carbonic anhydrase 2 (Homo sapiens) (UniProt P00918). The assay is described as follows: compounds binding carbonic anhydrase 2 – biochemical, small-molecule microarray, Alexa647-labelled CAII, profiling panel (AID 1122). The conditions noted are these: CAII-A647 binding fluorescence, higher = more signal.
A short description of assay [15]: COS7 lysate on small-molecule microarray, probe aHis, 635 nm (AID 1123).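 Also: z-score combines 667nm fluorescence intensity with signal-to-noise per printed compound spot.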 The conditions noted are these: COS7 cell lysate, fluorescence, higher = more signal.
A short description of assay [16]: probe aLAP1 signal on lysate-treated microarray – cell lysate, small-molecule microarray, COS7 lysate, primary screen (AID 1124).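 Also: lysate comes from COS7 cells expressing LAP1 and is applied at 0.3 µg/mL; score merges spot fluorescence near 667 nm with signal-to-noise over triplicate slides.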 The conditions noted are these: probe aLAP1, fluorescence, higher = more signal.
The next assay deals with Sam68 (KHDRBS1). The experiment in a line: compounds binding KHDRBS1 protein – biochemical, small-molecule microarray, 635 nm fluorescence, primary screen (AID 1125).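 Also: score merges 667 nm channel intensity with signal to noise over triplicate slides.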 The conditions noted are these: higher = more signal.
The test system of assay [17] is Chordin-like protein 2 (CHRDL2). The experiment in a line: compounds binding chordin-like 2 – biochemical, small-molecule microarray, 635 nm fluorescence, primary screen (AID 1126).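 Also: printed compound slides probed with Chrdl2 protein at 4 µg/mL for 1 h at 4 C; score merges 667 nm emission intensity with signal to noise over three replicate slides.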 Conditions: fluorescence 635 nm, higher = more signal.
Assay [18] has as its target Concanavalin-A (Canavalia ensiformis) (UniProt P02866). The assay is described as follows: compounds binding concanavalin A lectin – biochemical, small-molecule microarray, Alexa647 label, 635 nm, artefact control for SMM control protein annotation, primary screen (AID 1127).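 Also: z combines 667 nm emission intensity with signal-to-noise across three replicate slides.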 The conditions noted are these: ConA-A647 binding fluorescence, higher = more signal.

Concanavalin-A (Canavalia ensiformis), sequence (P02866 whole entry, looked up): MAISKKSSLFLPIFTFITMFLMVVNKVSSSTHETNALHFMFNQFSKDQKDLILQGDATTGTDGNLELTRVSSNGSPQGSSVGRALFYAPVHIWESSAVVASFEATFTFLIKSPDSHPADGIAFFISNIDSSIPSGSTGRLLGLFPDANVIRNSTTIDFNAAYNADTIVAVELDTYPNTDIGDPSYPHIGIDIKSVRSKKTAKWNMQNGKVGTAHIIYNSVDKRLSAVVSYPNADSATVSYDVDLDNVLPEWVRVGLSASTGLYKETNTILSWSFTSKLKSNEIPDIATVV

On to `C=CCN(Cc1ccccc1)C(=O)C1N(CCOCCO)C(=O)C2C(C(=O)O)C3C=CC21O3` (stereo not given), for which the composite z-score was -0.445 and -0.308 in assay [1]; -3 and -3.39 in assay [3]; -0.711 and -0.795 in assay [4]; 0.473 and -0.0792 in assay [5]; -0.228 and -0.208 in [6]; -0.138 and -0.276 in assay [7]. Further, the composite z-score is 0.238 and -0.341 in assay [8]; 3.99 and -0.887 in assay [9]; -2.86 and -1.73 in [10]; -1.03 and 0.202 with Albumin (Bos taurus); -0.611 and -0.41 in [12]; -0.0984 and -0.183 in assay [13]. The composite z-score was 0.903 and 0.881 in assay [14]; 1.33 and -1.28 in [15]; 1.24 and -0.375 in assay [16]; -0.604 and -0.238 with Sam68 (KHDRBS1); -3.42 and -2.87 in assay [17]; -1.05 and -0.374 in assay [18]. The z-score in [2] was 0.0184 and -0.0316. Moreover, the composite Z-score in assay [11] was -0.124 (inactive) and 0.217 (inactive).
For `C=CCN(C(=O)C(c1cccs1)N(CCOCCO)C(=O)/C=C\C(=O)O)C(C)(C)C` (stereo not given), the composite z-score in assay [1] was -1.34 and -0.3; in assay [3] it was -2.67 and -2.46; in [4], -1.36 and -0.361; in assay [5] it was -0.183 and 0.48; in assay [6] it was -0.154 and -0.239; in assay [7] it was -0.174 and 0.151. Besides, the composite z-score in assay [8] was -0.0689 and 0.106; in assay [9], 0.17 and -0.417; in assay [10], -2.22 and -0.34; with Albumin (Bos taurus), -0.503 and -0.823; in [12] it was -0.387 and -0.349; in assay [13] it was -0.148 and -0.126. Moreover, the composite z-score in assay [14] was 0.847 and 0.9; in assay [15], -0.851 and 0.606; in [16] it was -0.957 and 0.0378; in the assay with Sam68 (KHDRBS1) it was -1.33 and -0.246; in [17] it was -2.31 and -1.58; in assay [18], -1.4 and -1.67. Besides, the z-score in [2] is 0.399 and -0.274. The composite Z-score in [11] is -0.48 (inactive) and -0.0662 (inactive).
`CCOC(=O)CCN1C(=O)[C@H]2[C@H]3[C@H](O)[C@H](O)CC(=NNC(=O)OCC)[C@@H]3CC[C@H]2C1=O`: the composite z-score was 0.582 in assay [1]; 0.354 in assay [3]; 0.0089 in assay [4]; -1.05 in assay [5]; 0.0511 in assay [6]; -0.273 in assay [7]. Moreover, the composite z-score in [8] was 0.0234; in assay [9] it was -0.0895; in [10], 0.353; in the assay with Albumin (Bos taurus), 0.357; in [12] it was 0.229; in assay [13] it was -0.0131. Also, the composite z-score in [14] was -0.249; in [15], 0.043; in assay [16], 0.127; in the assay on Sam68 (KHDRBS1) it was 0.739; in assay [17], -0.0855; in [18] it was 0.0804. The molecule also gave a z-score in assay [2] of 0.374. Moreover, the composite Z-score in assay [11] was -0.436 (inactive).
Turning to `CN1C(=O)C2CC=C([C@H]3Oc4ccccc4S(=O)(=O)N4CCC[C@@H]34)CC2C1=O` (stereo not given in full), the composite z-score in assay [1] was -1.21 and -1.99; in [3] it was -0.356 and 0.11; in assay [4] it was -0.931 and -0.686; in assay [5] it was -0.803 and -0.798; in assay [6] it was -0.1 and -0.0125; in assay [7], -0.0553 and -0.0146. Further, the composite z-score in assay [8] was -0.172 and -0.324; in assay [9] it was 0.0203 and 0.0568; in assay [10] it was 0.0847 and -0.814; with Albumin (Bos taurus), -0.75 and -0.505; in assay [12] it was -0.182 and -0.173; in [13], -0.14 and -0.084. Besides, the composite z-score in assay [14] was -0.296 and -0.322; in assay [15], -0.616 and -0.564; in assay [16] it was 0.892 and -0.263; in the assay with Sam68 (KHDRBS1), -1.08 and -1.56; in [17], -0.144 and 0.153; in [18] it was -0.476 and -1.05. Moreover, the z-score in assay [2] was -0.539 and -0.95. Also, the composite Z-score in [11] is 0.183 (inactive) and -0.213 (inactive).
For `CC(C)=NO[C@@H](C)c1cc(-c2c(C)cc(C)cc2C)no1`, the composite z-score in assay [1] is -0.379; in [3], 0.192; in assay [4], -0.35; in assay [5], -0.264; in [6], -0.152; in assay [7], 0.0899. Further, the composite z-score in assay [8] is -0.242; in assay [9] it was 0.1; in assay [10] it was 0.282; with Albumin (Bos taurus), 0.0075; in assay [12], -0.181; in [13] it was -0.181. In addition, the composite z-score was -0.223 in assay [14]; -0.177 in assay [15]; 0.214 in [16]; -0.228 in the assay on Sam68 (KHDRBS1); 0.227 in assay [17]; 0.154 in assay [18]. The molecule further registered a z-score in assay [2] of -0.527. Further, the composite Z-score in assay [11] was 0.454 (inactive).
For the molecule `CCOC(=O)[C@@H]1CC2O[C@]23C[C@@H]1C(=O)N1CCC[C@@H]1[C@H]3O[Si](C)(C)C(C)(C)C` (stereo not given in full), the composite z-score in assay [1] is -1.22 and -0.182; in assay [3], -0.125 and 0.446; in [4] it was -0.46 and -0.641; in assay [5] it was -0.748 and -0.252; in assay [6], -0.251 and -0.124; in assay [7] it was -0.299 and -0.197. Also, the composite z-score in assay [8] was -0.321 and -0.134; in assay [9], -0.826 and -0.136; in assay [10], 0.102 and -0.667; in the assay with Albumin (Bos taurus) it was -0.8 and -0.548; in [12] it was -0.11 and -0.128; in assay [13] it was -0.2 and -0.0949. Moreover, the composite z-score in assay [14] was -0.396 and 0.106; in assay [15], -0.645 and 0.205; in [16], -0.452 and 0.103; with Sam68 (KHDRBS1) it was -1.37 and -0.191; in [17], 0.1 and -0.201; in [18], -1.82 and -0.262. Also, the z-score in [2] was -0.417 and -0.4. The composite Z-score in [11] was 0.223 (inactive) and 0.413 (inactive).

These data come from PubChem BioAssay.
